# The full ranking holds about 33,000 sequences; the median of “E-score (-0.5 to 0.5)” is about -0.013, and the highest 2% start at about 0.3. This excerpt belongs to a sample that is enriched for the highest values.
# Molecular target: T1, Msn1 (UniProt P22148)
# T1 sequence: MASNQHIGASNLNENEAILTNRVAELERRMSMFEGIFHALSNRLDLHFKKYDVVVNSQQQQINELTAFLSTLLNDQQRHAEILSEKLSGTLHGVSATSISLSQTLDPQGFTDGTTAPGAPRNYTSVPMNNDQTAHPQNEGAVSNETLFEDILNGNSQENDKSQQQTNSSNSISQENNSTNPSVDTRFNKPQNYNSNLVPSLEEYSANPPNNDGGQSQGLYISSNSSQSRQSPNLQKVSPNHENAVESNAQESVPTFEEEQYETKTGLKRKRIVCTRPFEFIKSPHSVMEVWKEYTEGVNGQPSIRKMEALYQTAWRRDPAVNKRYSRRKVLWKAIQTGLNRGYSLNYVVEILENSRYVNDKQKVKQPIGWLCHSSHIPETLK
# Assay: PBM E-score (8-mer binding enrichment) (E-score (-0.5 to 0.5)); higher = stronger / more preferred TF binding
# Details: protein concentration: 200 nM; construct: GST-full length
# Description: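 Universal 'all 10-mer' protein binding microarrays (Agilent AMADID 015681) probed with GST-tagged S. cerevisiae TFs (full-length or DBD) made by in vitro transcription/translation (PURExpress), about 100-200 nM. Bound TF was detected with fluorescent anti-GST. Each ungapped 8-mer (which stands for itself and its reverse complement) is scored by the PBM enrichment score (E-score), a modified Wilcoxon-Mann-Whitney statistic from -0.5 to +0.5, computed with the Universal PBM Analysis Suite. Scale: above 0.35 generally sequence-specific binding.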
row,Sequence,PBM E-score
1,TCTAAAGA,0.205
2,GGAGGACC,-0.25
3,ATATTCCC,0.0634
4,AAATTAAC,0.0769
5,CAACAAAC,-0.0143
6,CACATAAC,0.0195
7,GACACAAA,0.395
8,ACAAACGT,0.244
9,CTGTCCAC,0.184
10,ACATGCCT,-0.119
11,CCTGGACA,0.417
12,GCCGGTCC,-0.233
13,ATGCGTGA,0.167
14,GCCATTGA,0.00063
15,CGAGCACG,-0.175
16,ATGTCCTG,0.487
17,AAGTACAA,0.306
18,GCCTAAAC,0.0003
19,ATTAGGAA,-0.00879
20,CAGAGGAC,0.0901
21,AATTGTAT,0.155
22,CCAGATTC,-0.389
23,GGAGCTCA,-0.0253
24,CAACGACA,0.307
25,CTACATAA,-0.237

row,Sequence,PBM E-score
1,AGTACAAA,0.44
2,TACGTCCA,0.179
3,ACCTCCTG,-0.169
4,GGTGTCAC,-0.0252
5,GCGCTATA,-0.036
6,AGTCTTGC,-0.0197
7,GCAAACCC,-0.225
8,AGCATGTC,0.318
9,CTCTTACC,0.0706
10,TAGTTGCA,0.0158
11,TAACAACA,0.0839
12,AGTCATAA,0.0855
13,GCACATTA,-0.0601
14,AACGGATA,0.18
15,CGCGGACA,0.329
16,AGGTACCA,-0.036
17,CATATGCC,0.00819
18,AAGCAAAG,-0.064
19,ACATTTGA,0.311
20,CCCTTACC,-0.181
21,CTGGTACA,0.329
22,ACACACCA,0.183
23,CTTCCACC,-0.298
24,GGTGTCGA,-0.0245
25,TCTTTCCA,-0.0394

row,Sequence,PBM E-score
1,ACACCTAC,-0.04
2,GCGGTCAC,-0.172
3,CAAGGACA,0.484
4,ACCGGTAA,-0.0138
5,CATTTGGC,0.0384
6,ATGTCTTA,0.423
7,AAATTTAA,0.238
8,GAGACAAA,0.442
9,GCATGGGC,-0.183
10,AGAGCCGC,-0.0659
11,AGTAAAAC,-0.0534
12,CGTAGACC,-0.151
13,CGCGGACG,0.181
14,ATTCGTCC,0.323
15,AAAGTCCG,0.342
16,AGAGCGAA,-0.00578
17,GTAAAGTA,0.0255
18,ATAGGTAC,0.199
19,CTTATGTA,0.124
20,CTCGATGA,-0.0098
21,AAAAATGC,0.0785
22,ATGTGCTC,0.0447
23,ACACAAGC,0.0155
24,TAGGAACA,0.0697
25,ACTAGACG,0.112

row,Sequence,PBM E-score
1,ACAATTGT,0.363
2,AGCCCGCG,-0.185
3,CGGACACA,0.371
4,GTGCAACA,-0.164
5,GCGTGTAC,0.203
6,CAGAAATA,0.0248
7,CATTATGC,-0.00798
8,GATTGGAC,0.109
9,AGTCTGTC,0.0754
10,CTGGACAG,0.0403
11,ATGTCCAG,0.457
12,CATGTCAG,0.208
13,CTCGAACC,-0.0331
14,AGACATCC,0.328
15,GACATACA,0.414
16,AACATTAA,0.158
17,CGCGGGCC,-0.105
18,GTCATTGA,0.0439
19,TATATTAA,0.232
20,AGGACTTA,0.36
21,TCCACGGA,0.299
22,CTCAGTCA,-0.173
23,CTGACACA,0.0572
24,TGGGACCA,-0.117
25,AAATGGAC,0.338

row,Sequence,PBM E-score
1,ATTTCCTG,0.206
2,ACAAATGT,0.446
3,ACAAAAAT,0.372
4,ATCGTGCA,0.125
5,CGACATGC,0.218
6,AAATGTAA,0.238
7,GAGTGTCC,0.232
8,ACGTCCGA,-0.00037
9,ACATGTAA,0.255
10,CTACGACA,0.311
11,CGGACAAA,0.484
12,AATGGGAC,0.0849
13,AAGGTCCA,-0.0265
14,TAAGGAGA,-0.255
15,CCTTTGGC,-0.132
16,GACGTCCA,0.207
17,CACATTAC,0.0152
18,AGTGTCAT,0.112
19,ACGGGAGG,-0.268
20,AATCTGGG,-0.203
21,AGGACACG,0.467
22,ATCGACCC,-0.11
23,AAGGATTG,0.191
24,CCTTGTCC,0.449
25,TAATGTCA,0.259

row,Sequence,PBM E-score
1,GTTGTCTA,0.165
2,CAATGAAA,0.0415
3,AGGGTCGC,-0.229
4,GGCGGACA,0.273
5,AAACATTG,-0.00791
6,CTCACGGA,0.0943
7,CGTGTCGC,0.202
8,ACCTCAGG,-0.129
9,ACGACCTA,-0.0056
10,TAGAAGGA,-0.21
11,AATATTAG,0.131
12,CCAGCGCC,-0.229
13,GCCGGAGA,0.0857
14,ACTAGGAC,0.426
15,CGACTTCA,0.0948
16,AAAAGACA,0.342
17,TAAGTCCA,0.26
18,ATTAGGGA,0.0137
19,AGGATGTG,-0.0903
20,AGCAGTTG,-0.0796
21,CACCTTCG,-0.0896
22,GTCCGAAA,0.312
23,TAAGAAAA,0.00824
24,CGCGTGTA,0.114
25,CATTACGG,0.0771

row,Sequence,PBM E-score
1,TAACAAAA,0.228
2,TAAGACCA,-0.13
3,GTTGTCGA,0.00891
4,ACAATTGA,0.257
5,AATGTCAC,0.381
6,CTGGCCAA,-0.0295
7,TATATAAA,0.253
8,GCGTGTCC,0.431
9,TGGCTACA,0.0201
10,GAAGTCCA,0.212
11,AGACACAT,0.197
12,AATGACAG,0.151
13,AACTGAGT,-0.00489
14,CCCGACAG,0.052
15,GGACATAC,0.48
16,GAAACGAA,0.115
17,CCAGACAG,-0.094
18,AAGTGTCG,0.126
19,AGGCACCC,-0.241
20,CGACATAC,0.281
21,CTAGTACC,-0.0261
22,AAGGGACT,0.0205
